Only some compounds are listed: those with a hit (about 15% of all), similar ones and a draw of the others.
Gal4-VP16 FLuc = VP16 counterscreen qHTS for inhibitors of ROR gamma transcriptional activity; Drosophila S2 Gal4-VP16 UAS-luciferase, luminescence, 20 h; Potency, µM (series often up to 53.6 µM), without a hit: at the highest dose activity, negative = inhibition, actives largely listed as inhibitors; hit rate 3.5% among 310,000; AID 2546, 2010;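 also: Gal4-VP16 expression switched on by copper sulfate through the metallothionein promoter; nearly all actives have a fitted effect of over 50% in size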
DT40 TDP1 CPT = qHTS for Inhibitors of human tyrosyl-DNA phosphodiesterase 1 (TDP1): qHTS in cells in presence of CPT. chicken DT40 Tdp1-/-;hTDP1 cells + 20 nM CPT, ATP luminescence, 48 h. Potency, µM (series often up to 46.2 µM), inactives show at the top dose activity change, negative = growth inhibition, actives largely listed as inhibitors. hit rate 12% among 420,000; also: nearly all actives have a fitted effect of over 55% in size
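Cell growth measured by CellTiter-Glo luminescence after a minimum 48 h, 37 C compound exposure with 20 nM CPT in Tdp1-knockout DT40 cells stably expressing hTDP1, seeded 400/well; qHTS titration format.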
RORgamma inh = qHTS for inhibitors of ROR gamma transcriptional activity | hit rate 5.4% among 310,000 | Drosophila S2 Gal4-RORgamma UAS-luciferase reporter, 20 h | Potency, µM (titrated, usually from 53.6 µM), inactives show at the top dose activity change, negative = inhibition, usual class: inhibitors; also: nearly all actives have a fitted effect of over 60% in size
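Read-out: Photinus luciferase luminescence; inhibitors lower reporter signal. Insect Schneider cells with Gal4-ROR gamma fusion under metallothionein promoter, UAS reporter; 700 uM final copper sulfate induction, 20 hr, ambient temperature.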
ELG1 repair inh = qHTS screen for small molecules that inhibit ELG1-dependent DNA repair in human embryonic kidney (HEK293T) cells expressing luciferase-tagged ELG1; HEK293T ELG1-luciferase reporter, luminescence, 16 h; DNA damage induced by 5-fluorouridine; Potency, µM (top dose mostly 46.1 µM), without a hit: at the highest dose activity change, negative = inhibition, most hits filed as inhibitors; hit rate 2.3% among 330,000; AID 504467, 2011; also: nearly all actives have a fitted effect of over 55% in size
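Cells (2,000 per well) received 5-fluorouridine plus test compound or DMSO and were incubated 16 hr at 37 °C, 5% CO2. Luciferase activity was read by luminescence 30 min after ONE-Glo addition; signal suppression marked inhibition of damage-induced ELG1 function.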
12-LOX inh = Primary qHTS assay for inhibitors of human arachidonate 12S-lipoxygenase (ALOX12): Round 2 | hit rate 1.1% among 580,000 | Potency, µM (series often up to 108 µM), for the others: at the top dose activity change, negative = inhibition, hits mostly inhibitors | purified 12hLO, xylenol orange hydroperoxide absorbance
Target sequence (P18054 whole entry, looked up): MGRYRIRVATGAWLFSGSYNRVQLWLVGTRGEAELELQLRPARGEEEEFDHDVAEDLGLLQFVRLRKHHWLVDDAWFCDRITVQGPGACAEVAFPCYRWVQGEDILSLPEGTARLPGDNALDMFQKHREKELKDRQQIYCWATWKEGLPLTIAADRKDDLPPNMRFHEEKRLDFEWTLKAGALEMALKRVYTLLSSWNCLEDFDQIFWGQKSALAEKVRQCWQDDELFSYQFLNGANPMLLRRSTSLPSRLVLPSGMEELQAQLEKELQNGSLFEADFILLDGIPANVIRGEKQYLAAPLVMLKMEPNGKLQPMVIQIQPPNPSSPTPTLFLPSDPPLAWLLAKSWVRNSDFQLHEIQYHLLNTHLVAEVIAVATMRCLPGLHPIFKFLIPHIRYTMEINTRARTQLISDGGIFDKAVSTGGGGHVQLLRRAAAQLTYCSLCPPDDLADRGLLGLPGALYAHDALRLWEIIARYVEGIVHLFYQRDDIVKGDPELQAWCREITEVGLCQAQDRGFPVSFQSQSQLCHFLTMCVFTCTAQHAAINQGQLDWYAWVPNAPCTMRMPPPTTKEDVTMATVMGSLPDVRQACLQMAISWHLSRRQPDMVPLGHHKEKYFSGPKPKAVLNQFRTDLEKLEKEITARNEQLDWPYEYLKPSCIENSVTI
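Purified human 12hLO (150 nM final) in 25 mM Hepes, 0.01% Triton X-100, pH 7.0 was preincubated 15 min at room temperature with compound. Then 40 uM arachidonic acid was added, 30 min. Hydroperoxide was read by Fe-XO absorbance ratio 573/405 nm.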
DT40 TDP1 no CPT = qHTS for Inhibitors of human tyrosyl-DNA phosphodiesterase 1 (TDP1): qHTS in cells in absence of CPT; DT40 Tdp1-/- hTDP1 cells, no CPT, ATP luminescence, 48 h; Potency, µM (series often up to 46.2 µM), for the others: at the top dose activity change, negative = growth inhibition, hits mostly inhibitors; hit rate 15% among 420,000; also: nearly all actives have a fitted effect of over 55% in size
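Readout: luminescence from CellTiter-Glo after 30 min in the dark at RT. Cells: DT40 Tdp1-/- with stable hTDP1, 400/well. Exposure: compounds alone, ≥48 hr, 37 °C.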
* hit, by the source's call; ? = inconclusive; . = no result shown; ! = not active in a repeat; [ ] = another dose, or the depositor's remark. Calls follow the shape of the dose curve; as a rule, active = well fitted curve in the direction sought with a large enough effect; inconclusive = small, poorly fitted or top-dose-only effect, or another doubt; inactive = no such curve, though single readings can be large; an effect the other way counts as inactive or inconclusive. % is scaled to controls: 0 for no effect and ±100 for the full control effect; potency is read from the fitted curve at half-maximal effect.

SMILES | Gal4-VP16 FLuc | DT40 TDP1 CPT | RORgamma inh | ELG1 repair inh | 12-LOX inh | DT40 TDP1 no CPT
CN(C)C(=O)[C@H]1CN2CCC1C[C@@H]2Cn1cc(-c2cccc(O)c2)nn1 (stereo partly specified) | . | . | . | . | 2%[176 µM] | .
COc1nnc(-c2ccc(N3CCCCC3)c(NC(=O)c3ccccc3)c2)c2ccccc12 | . | ? | . | . | -7% | 15µM*
COc1ccc2c(c1)c(=O)c(C(=O)c1ccc(Cl)cc1)cn2CC(=O)Nc1ccc2c(c1)OCCO2 | . | 18µM* | . | . | -21% | 21µM*
Cc1[nH]nc2c1C(c1ccc(-c3cccc(Cl)c3)o1)SCC(=O)N2 (stereo unspecified) | . | . | . | . | -41% | .
Cc1cc(-c2ccc(C)c(S(=O)(=O)N3CCOc4ccc(Cl)cc43)c2)on1 | . | 21µM* | . | . | -4% | 13µM*
COc1cccc(/C=C2\N=C(c3cncc(Br)c3)OC2=O)c1 | 6% | ? | -5% | ? | -14% | 23µM*
COc1ccccc1CNC(=O)[C@H]1CN2CC[C@H]1C[C@@H]2Cn1cc(-c2ccccn2)nn1 | . | . | . | . | -5%[176 µM] | .
CC(=O)N1N=C(c2c(O)n(C)c(=O)n(C)c2=O)CC1c1ccccc1 (stereo unspecified) | ? | ? | ? | ? | -11% | 15µM*
CCCCCC(=O)N[C@@H](c1ccccc1)[C@@H](O)C(=O)O[C@H]1C[C@@]2(O)[C@@H](OC(=O)c3ccccc3)C3[C@](C)(C(=O)[C@H](O)C(=C1C)C2(C)C)[C@@H](OC1OCC(O)C(O)C1O)C[C@H]1OC[C@@]31OC(C)=O (stereo partly specified) | -25% | 1.2µM* | -15% | -13% | 18% | 0.58µM*
Cc1ccc(-c2cc(-c3ccc(C)cc3)[n+](-c3ccccc3)c(-c3ccc(C)cc3)c2)cc1 | . | 0.52µM* | . | ? | . | 0.37µM*
CN(C)CCCC(=O)N1C2CCC1CN(Cc1cccnc1)C2 | . | . | . | . | -23%[6.33 µM] | .
O=C(O)c1cc(Cl)ccc1Cl | -30% | . | -18% | . | -1% | .
Cc1ccc(CN2C3CCCC2CC(NC(=S)NCc2ccccc2)C3)cc1 (stereo unspecified) | 18µM* | ? | 2.8µM* | -4% | ? | ?
N#CC(C#N)=NNc1cccc(Cl)c1 | 0.63µM* | . | 1.1µM* | . | . | .
c1ccc(/N=C2\N=C(Nc3ccccn3)c3ccccc32)nc1 | . | 0.21µM* | . | . | 28% | 0.15µM*
O=c1c2ccccc2nc(/C=C/c2ccc(O)c(O)c2)n1-c1ccccc1 | -16% | ? | -12% | ? | 11% | 26µM*
C[C@]12CC[C@H](O)CC1=CC[C@H]1[C@H]3CCC(=O)[C@@]3(C)CC[C@@H]12 | . | . | . | . | 0%[57.4 µM] | .
CN1CCN(C(=O)COc2ccc3ccccc3c2)CC1 | 1% | -3% | 3% | ? | 13% | 7%
COC(=O)C1=C(c2ccc(Cl)c(C(F)(F)F)c2)C[C@@H]2CC[C@H]1N2C(=O)N1CCC(O)(c2ccc(Cl)cc2)CC1 | . | ? | . | ? | -11% | ?
C#CCC(Cc1cnc2nc(N)nc(N)c2n1)c1ccc(C(=O)N[C@@H](CCC(=O)O)C(=O)O)cc1 (stereo partly specified) | . | 0.034µM* | . | . | 2%[57.4 µM] | 0.024µM*
C[C@H]1O[C@@H](O[C@H]2CC[C@@]3(C)[C@H](CC[C@@H]4[C@@H]3C[C@@H](O)[C@]3(C)[C@@H](C5=CC(=O)OC5)CC[C@]43O)C2)C[C@H](O)[C@@H]1O[C@H]1C[C@H](O)[C@H](O[C@H]2C[C@H](O)[C@H](O[C@@H]3O[C@H](CO)[C@@H](O)[C@H](O)[C@H]3O)[C@@H](C)O2)[C@@H](C)O1 | . | 1.3µM* | . | . | -2% | 0.94µM*
Cn1cc(C(=O)OCC(=O)NC(=O)NC2CCCC2)c2ccccc21 | . | . | . | . | -9% | .
O=C1CSC(c2c(F)cccc2Cl)c2cn[nH]c2N1 (stereo unspecified) | . | . | . | . | 9% | .
O=C1OCC2(CCN(Cc3cccc(Cl)c3)C2)N1c1ccncc1 (stereo unspecified) | . | . | . | . | 14%[176 µM] | .
CCc1ccc(N2C(=O)NC(=O)/C(=C\C=C\c3ccco3)C2=O)cc1 | -5% | 3.7µM* | 22% | ? | 0% | 3.3µM*
SMILES | Gal4-VP16 FLuc | DT40 TDP1 CPT | RORgamma inh | ELG1 repair inh | 12-LOX inh | DT40 TDP1 no CPT
C#C[C@]1(O)CCC2C3CCC4=C/C(=N/OCC(=O)NC(C)C(=O)NC(CCSC)C(=O)O)CC[C@]4(C)C3CC[C@@]21C (stereo partly specified) | -7% | -12% | -19% | 8.2µM* | -13% | 4%
COC(=O)C1=C(c2ccc(OC(F)(F)F)cc2)C[C@@H]2CC[C@H]1N2C(=O)N1CCCC1 | . | 1.8µM* | . | ? | -11% | 1.8µM*
O=C1NC(=O)C(=Cc2ccc(-c3cc(Cl)ccc3[N+](=O)[O-])o2)C(=O)N1 | 10% | 16µM* | 2% | 6% | 6.3µM* | ?
c1ccc(CNCCc2c[nH]c3ccccc23)cc1 | -4% | -24% | -9% | -6% | ? | -29%
CN1CCN(c2ccccc2NC(=O)c2ccc(-c3ccc(Cl)c(Cl)c3)o2)CC1 | -1% | 18µM* | 23% | 18% | ? | ?
CC1=NOC2(CCN(CCC(C)C)C2)C1 (stereo unspecified) | . | . | . | . | 60%[176 µM] | .
O=C(Nc1cccc2ccccc12)c1nn(C23CC4CC(CC(C4)C2)C3)cc1Br | ? | 23µM* | 30% | 4% | 0% | 16µM*
COc1ccc(CN2CCCC(C(=O)c3cccc(Cl)c3)C2)cc1 (stereo unspecified) | 6% | ? | -9% | -2% | -16% | ?
S=C=Nc1ccccn1 | ? | -24% | 5µM* | ? | -3% | ?
O=C1NCN(c2ccccc2)C12CCN(C(c1ccnc3ccccc13)c1nnnn1Cc1ccccc1)CC2 (stereo unspecified) | . | ? | . | . | -17% | ?
CCCCOc1ccc(C(=O)NCC(=O)N2CCN(C/C=C/c3ccccc3)CC2)cc1 | . | ? | . | . | 5% | 16µM*
COc1ccc(Cl)cc1NC(=O)c1sc2nc3c(cc2c1N)N1CCC3CC1 | . | 1% | . | . | ? | -24%
